# Source: PubChem BioAssay (Broad Institute)
# SIRT5 inh: sirtuin-5 (human) deacylase inhibition; 1.1% of 330,000 active; inhibition, % at 15 µM; Purified SirT5, succinyl-peptide AMC, trypsin-coupled fluorescence; Q9NXA8; in the data active = inhibition above about 15%
# ERAP1 inh: ERAP1 (human) enzyme inhibition | recombinant ERAP1, Leu-AMC fluorescence, 60 min | inhibition, % at 10.7 µM | 0.15% of 340,000 active;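 active = mean replicate inhibition of at least 30%, or all replicates individually reaching that 30% level; inactive = mean below 30% and not every replicate reaching it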;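 note: 0% = neutral control wells and 100% = L-leucinethiol positive control wells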
# INS-1E GSIS act: primary screen for activators of insulin secretion dependent on glucose, INS-1E cells, GLuc reporter luminescence. 0.61% of 370,000 active. INS-1E GLuc reporter insulin secretion, 2-3 h. activation, % at 16.6 µM;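 active = lowest replicate activation of at least 40%, so every replicate reaches that level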;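 note: 0% = median of neutral control wells and 100% = median of IBMX positive control wells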
# CASP6 VEID inh: caspase-6 (human) enzyme inhibition; 0.53% of 350,000 active; P55212; AID 686996; inhibition, % at 12.5 µM; purified caspase-6, Z-VEID-R110 cleavage fluorescence;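 active = mean inhibition across replicates at least about 35%, with every replicate also reaching that limit, limit read from the data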;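 note: 0% = median of neutral control wells and 100% = no fluorescence left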
# Target sequence (P55212 24-179 limits assumed): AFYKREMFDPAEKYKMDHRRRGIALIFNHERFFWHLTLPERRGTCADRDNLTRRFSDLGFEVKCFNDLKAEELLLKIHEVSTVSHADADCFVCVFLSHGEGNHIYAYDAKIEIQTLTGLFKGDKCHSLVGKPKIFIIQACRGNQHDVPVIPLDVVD
# Target sequence (P55212 194-293 limits assumed): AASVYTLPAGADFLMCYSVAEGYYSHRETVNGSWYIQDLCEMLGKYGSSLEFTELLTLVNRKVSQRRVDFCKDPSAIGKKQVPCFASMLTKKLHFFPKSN
# FGF22 binding: binders of recombinant human FGF22 by thermal shift. Q9HCT0. SYPRO orange fluorescence; percent of sucrose octasulfate shift, DMSO zero. activity (Tm shift, normalised), % at 9.99 µM. 1.5% of 340,000 active;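 active = mean Tm shift, scaled 0 neutral to 100 positive control, at about 1.3% or above, every replicate too, limit read from the data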
# * marks the source's active call; other numbers are inactive results; x = no result given. Sampled rows, rich in hits. Any-hit rate of the full collection: about 3.3%.
SMILES,SIRT5 inh,ERAP1 inh,INS-1E GSIS act,CASP6 VEID inh,FGF22 binding
O=C(Nc1cc2c(cc1[N+](=O)[O-])OCCO2)c1cccnc1,x,-1,x,-2,43*
CCOc1ccc(OCc2cccc(C(=O)N/N=C/c3cccnc3)c2)cc1,x,x,-1,x,x
CCc1ccc(C(=O)COC(=O)C(CCSC)NC(=O)c2ccccc2)cc1 (configuration not stated),-3,1,5,-1,44*
COc1ccc(-c2cn[nH]c2-c2ccc(OCc3ccc([N+](=O)[O-])cc3)cc2O)cc1OC,-3,x,3,-1,0
C[C@H](CO)N1C[C@H](C)[C@@H](CN(C)Cc2ccc(C(F)(F)F)cc2)OCCCC[C@H](C)Oc2ccc(NC(=O)Cc3ccccc3)cc2C1=O,x,x,-1,x,0
Cc1ccc2oc(-c3ccc(NC(=O)c4ccc5c(c4)OCO5)cc3)nc2c1,x,x,246*,x,x
CC(C)(C)OC(=O)NCc1ccc(CNC(=O)c2[nH]cnc2C(=O)N[C@@H](Cc2ccccc2)C(=O)OC(C)(C)C)cc1,x,x,-22,-1,12*
C[C@H](CO)N1C[C@H](C)[C@H](CN(C)C(=O)Nc2ccc(C(F)(F)F)cc2)Oc2c(cccc2N(C)C)C1=O,0,5,-7,3,-1
O=C(C1CCCCC1)N1CC[C@@H]2[C@H]1c1cc(Br)ccc1N[C@@H]2CO,5,1,7,0,0
CCOc1cc(/C=N/N=C(N)N)ccc1OCc1ccc(Cl)cc1,2,-20,x,18,0
C=CCC[C@@H](CCCCC)OC(=O)/C=C/[C@H](O)[C@@H](O)C[C@H](O)CC=C,16*,x,-36,2,0
COc1ccc2c(c1)CCC1=C2NC(=S)NC1c1ccc(N(C)C)cc1 (configuration not stated),15*,-8,x,-10,0
C/C=C/c1ccc2c(c1)O[C@H](CN(C)Cc1ccccc1)[C@@H](C)CN([C@H](C)CO)S2(=O)=O,12,3,-23,-1,0
C[C@H]1CN([C@@H](C)CO)C(=O)Cc2cc(NC(=O)Nc3ccccc3)ccc2O[C@@H]1CN(C)C(=O)Nc1ccc(F)cc1,-1,3,2,10,-1
C/C=C/C=C/C(=O)N1CC2(CC(c3cccc(NC(=O)/C=C/C)c3)=NO2)C[C@@H]1C(N)=O (some centres not stated),x,-2,-4,3,0
O=C(Nc1ccccc1)O[C@@H]1C[C@H]2CCCC(=O)N3CC[C@@H](C1)[C@@H]23,0,3,0,0,0
O=C(CSc1nc(C2CCCCC2)nc2ccccc12)NCc1ccc2c(c1)OCO2,-4,2,-13,0,44*
O=c1c(-c2c(O)cc(O)c3c(=O)cc(-c4ccc(O)cc4)oc23)c(-c2ccc(O)cc2)oc2cc(O)cc(O)c12,12,2,1,83*,0
CCC1(c2ccc(F)cc2)NC(=O)N(CC(=O)Nc2cccc(S(=O)(=O)N3CCCCC3)c2)C1=O (configuration not stated),15*,0,-19,3,41
CCOc1cc(/C=N/Nc2ccc(C(=O)O)cc2)ccc1OC(=O)c1ccccc1C,26*,0,-54,14,-1
Cc1cc(C)nc(Nc2n[nH]c(-c3ccccc3Cl)n2)n1,3,1,24,-5,0
CN(Cc1ccccc1)S(=O)(=O)c1cccc2nsnc12,-2,1,16,-1,44*
CN(c1ccc(OCC(=O)NCc2cccnc2)cc1)S(=O)(=O)c1ccc(Cl)cc1,-5,3,3,-2,43*
CC1CCN(C(=O)c2[nH]cnc2C(=O)NCc2ccc(CNC(=O)OC(C)(C)C)cc2)CC1,17*,-1,-37,-1,0
COc1ccc(CCNC(=O)C2CC(=O)N(c3ccc(C)cc3)C2)cc1OC (configuration not stated),-4,-3,30,0,41
O=C(c1ccc2c3c(cccc13)CC2)C1CCCN(Cc2ccncc2)C1 (configuration not stated),3,x,-4,-1,0
CCCCN(C(=O)c1cccc(S(=O)(=O)N2CCCC2)c1)c1c(N)n(CCC)c(=O)[nH]c1=O,0,5,x,2,0
C[C@H]1CN([C@@H](C)CO)C(=O)c2cccc(NC(=O)CCCCCC(=O)Nc3ccccc3N)c2O[C@@H]1CN(C)C(=O)Nc1ccc2c(c1)OCO2,2,-1,-10,2,0
